# Assay results from PubChem BioAssay (NCI).
# Compounds without any hit were thinned out: in the full panel of roughly 83,000, 20% have a hit.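 Testing used 96-well plates and a 48-hour single-concentration exposure. Example: -40 means 40% of the starting cells died.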 Values without a mark were called inactive. Calls of active or inactive are those of the source. The calls were made as follows: active = growth percent below 10; inactive = the rest.
# Columns and labels:
# Test in all cases: NCI-60 one-dose screen, 48 h (100 = growth as untreated, 0 = no growth, -100 = all killed)
# Conditions in all cases: 10 µM unless noted
# [1] = system: HCT-15 colon
# [2] = system: HT29 colon
# [3] = system: SNB-75 CNS
# [4] = system: SNB-19 CNS
# [5] = system: U251 CNS
# [6] = system: PC-3 prostate
# [7] = system: SK-MEL-5 melanoma
# [8] = system: UACC-62 melanoma
# [9] = system: LOX IMVI melanoma
# [10] = system: SK-MEL-28 melanoma
# [11] = system: SK-MEL-2 melanoma
# [12] = system: EKVX NSCLC
# [13] = system: SN12C renal
# [14] = system: UO-31 renal
# [15] = system: TK-10 renal
# [16] = system: ACHN renal
# [17] = system: CAKI-1 renal
# [18] = system: A498 renal
# [19] = system: CCRF-CEM leukemia
# [20] = system: MOLT-4 leukemia
Compound,growth [1],growth [2],growth [3],growth [4],growth [5],growth [6],growth [7],growth [8],growth [9],growth [10],growth [11],growth [12],growth [13],growth [14],growth [15],growth [16],growth [17],growth [18],growth [19],growth [20]
CCc1onc(-c2ccc(OC)cc2)c1-c1ccccc1OCCN(CC)CC,98.2%,60.3%,60.9%,91.3%,93.9%,75.1%,81%,97.7%,71.9%,100%,94.9%,85.2%,91.4%,56.8%,92.2%,92.9%,82.4%,63.3%,75.6%,87.2%
CC(C)c1ccc(-c2cnc3nonc3n2)cc1,19.3%,29.8%,54.3%,40.7%,65.9%,19.3%,32.5%,14.2%,26.1%,73.9%,76.4%,71.9%,26.2%,41.3%,47.5%,51.3%,60.7%,61.8%,1.81% (active),-12.1% (active)
CCC1=CC2CN(C1)Cc1c([nH]c3ccccc13)[C@@](C(=O)OC)(c1cc3c(cc1OC)N(C)[C@H]1[C@@](O)(C(=O)OC)[C@H](OC(C)=O)[C@]4(CC)C=CCN5CC[C@]31[C@@H]54)C2 (stereo not given in full),21.5%,2.55% (active),-5.65% (active),53.6%,11%,34.5%,-46.9% (active),43.6%,20%,62.1%,5.95% (active),68.6%,36.9%,51.5%,41.2%,34.1%,44.3%,-14.6% (active),19.1%,6.56% (active)
Cc1nn(-c2cccc(Cl)c2)c(C)c1N=Nc1ccc(Br)cc1,94.4%,74.7%,91.9%,97.9%,92.5%,80.9%,97.5%,81.7%,101%,92.3%,102%,87.5%,94.4%,86.5%,90.1%,92%,86.7%,83%,97.3%,98.9%
O=C(Cc1ccc([N+](=O)[O-])cc1)Oc1ccccc1,104%,104%,102%,103%,107%,93.1%,105%,101%,107%,112%,102%,128%,106%,77%,104%,110%,117%,107%,99.3%,108%
C=C(COC(C)=O)[C@H]1CC/C(C)=C/CC/C(C)=C/CC[C@@]2(C)O[C@H]2C1,96%,108%,109%,106%,98.3%,129%,108%,99.6%,94.6%,104%,101%,106%,106%,99.9%,108%,99.8%,126%,119%,328%,110%
CC[C@]1(O)C[C@H]2CN(CCc3c([nH]c4ccccc34)C(C(=O)OC)(c3cc4c(cc3OC)N(C)[C@H]3[C@@](O)(C(=O)OC)[C@H](OC(C)=O)[C@]5(CC)[C@@H]6C[C@@H]6CN6CC[C@]43[C@@H]65)C2)C1 (stereo not given in full),19.5%,7.29% (active),-14.6% (active),24%,13.7%,18.9%,-80.1% (active),14.5%,5.88% (active),53.7%,45.5%,35.2%,22.2%,9.66% (active),52.7%,5.92% (active),-13.2% (active),16.6%,4.35% (active),3.74% (active)
